Ten compounds from PubChem BioAssay AID662 (National Center for Advancing Translational Sciences (NCATS), 2007) can be followed below.

Out of some 71,000 compounds screened, about 1,800 (2.5%) were called active. Another 26% or so got no clear call; they are omitted. For the sample, actives were picked, then their nearest neighbours and some compounds at random. Unmarked numbers belong to inactive results. The call rests on the fitted dose curve; in most records, active means well fitted activation curve with a large enough effect in the signal ratio, with a control signal flat (not every such curve was filed as active); inconclusive means small, poorly fitted or top-dose-only effect, or effect the other way, or a change in a side signal; inactive means flat fitted curve, though single readings scatter; the % refers to the signal ratio.
Potency means the concentration at half of the fitted maximal effect.

The test can be described thus: Cell signaling CRE-BLA (Fsk stim). On activity change, negative = inhibition: % of control where 0% means no effect. The following applies: CHO CRE-bla reporter (cAMP response element driving beta-lactamase), forskolin EC10, beta-lactamase ratio; series mostly up to 38.2 µM; activity change, negative = inhibition: at the top concentration. The source says: NIH Molecular Libraries Screening Centers Network [MLSCN]
NIH Chemical Genomics Center [NCGC]
Assay Provider: Marshall W. Nirenberg, U.S. National heart lung & blood institute
Memories persist for different lengths of time, from seconds or minutes to a lifetime. There are two kinds of memory: short-term memory (STM) and long-term memory (LTM). STM lasts for minutes to hours, which maybe mediated by modifications of molecules involved in synaptic functions. LTM lasts for days or longer, and may be due to the formation of new synapses or restructuring of existing synapses. LTM, but not STM, requires gene transcription and synthesis of proteins. CREB (cyclic-AMP Responsive Element Binding Protein) is one of the candidates plays an important role for enhancement of some types of LTM. CREB, a family of transcription factors, regulates the transcription of genes containing cAMP Responsive Elements (CRE). CRE is a nucleotide sequence often found in the promoter regions of genes that are binding sites for CREB.
Using a beta-lactamase reporter-gene under control of cAMP responsive element, a cell-based assay [CellSensor(TM) CRE-bla CHO developed by Invitrogen Corp.] was used to measure forskolin-induced signaling. Library compounds were measured for their ability to modulate positively or negatively the action of EC10 NKH 477, a water soluble forskolin, on reporter gene activity. Compounds were screened in a titration series in 1536-well format. Positive and negative modulators were identified based on the AC50 values derived from the screening data.
NCGC Assay Protocol Summary
2000 cells/5uL in Opti-MEM medium containing 0.5% dialyzed FBS, 0.1 mM NEAA, 1 mM sodium pyruvate and 10 mM HEPES was dispensed into 1536-well plates and cells were cultured at 37 degrees Celsius overnight. […] And then the plates were incubated at 37 degrees Celsius for 3 hours. 1 uL of CCF4-dye mixture was added to each well. After incubated at room temperature for 2 hours the plates were measured on an EnVision plate reader at Excitation 405nm, Emission1=460nm and Emission 2=530nm. The %Activity was determined from the ratio of 460nm/530nm.
Keywords: NIH Roadmap, MLSCN, MLSMR, qHTS, NCGC, CRE, beta-lactamase reporter-gene assay.
As for `N[C@H](Cc1o[nH]c(=O)c1Cl)C(=O)O`, the “activity change, negative = inhibition” value was -13.5%.

For the compound `ClC(Cl)=C(Cl)C(Cl)=C(Cl)Cl`, the “activity change, negative = inhibition” value was -6.71%.

As to `Cc1cc(-c2ccc(N)c(C)c2)ccc1N`, the “activity change, negative = inhibition” value is 2.87%.

`CCC(=NCCCO)c1c(O)n(-c2ccc(OC)cc2)c(=O)[nH]c1=O`: the “activity change, negative = inhibition” value is 6.61%.

Turning to `COc1ccc(S(=O)(=O)NCc2ccc(C(=O)N3CCC4(CC3)OCCO4)cc2)cc1`, the “activity change, negative = inhibition” value was -18%.

In the case of `C[C@@]1([C@@H](NP(=O)(c2ccccc2)c2ccccc2)c2ccccc2)C[C@H]1CCO`, the “activity change, negative = inhibition” value is -6.41%.

`O=C(c1cc(S(=O)(=O)N2CCOCC2)ccc1F)N1CCC2(CC1)OCCO2`: the “activity change, negative = inhibition” value is -0.495%.

Regarding `CCCCCCN=C(CC)c1c(O)n(CCCC)c(=O)[nH]c1=O`, the Potency was 10 µM (active).

For `O=C(c1cc2nc(-c3ccccc3)cc(-c3ccccc3)n2n1)N1CCC2(CC1)OCCO2`, the Potency is 2.51 µM (active).

Turning to `ClC(Cl)(Cl)c1ccccc1`, the Potency result was “inactive”.
